Values joined by “and” are separate entries in the source; they are usually repeats but may differ in a detail not shown here. Identical values can stand only once. Inconclusive results are not listed. Active and inactive are the calls of the source.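 Rule for the calls, unless noted: active = normalized viability below 100% at a tested concentration; inactive = the rest.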
Columns and labels:
[1] = viability loss in pontine glioma line – cell-based, SU-DIPG-XVII, MIPE5.0, CellTiter-Glo, qHTS, dose response (AID 1347060; cut-off not given, nearly all actives have AC50 up to about 26 µM;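 note: cells exposed to compound for 48 hours before viability readout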); details: CellTiter-Glo ATP luminescence
[2] = viability loss in pontine glioma line – cell-based, JHH-DIPG-1, MIPE4.0, CellTiter-Glo, qHTS, dose response (AID 1347062; cut-off not given, nearly all actives have AC50 up to about 27 µM;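 note: cells exposed to compound for two days before readout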); details: JHH-DIPG-1 viability, CellTiter-Glo ATP luminescence
[3] = viability loss in pontine glioma line – cell-based, SU-DIPG-IV, MIPE4.0, CellTiter-Glo, qHTS, dose response (AID 1347063; cut-off not given, nearly all actives have AC50 up to about 30 µM;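 note: compound exposure lasted 48 hours before the viability readout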); details: CellTiter-Glo ATP luminescence
[4] = viability loss in pontine glioma line – cell-based, SU-DIPG-XIII, MIPE5.0, CellTiter-Glo, qHTS, dose response (AID 1347064; cut-off not given, nearly all actives have AC50 up to about 23 µM;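 note: cells exposed to compound for 48 hours before the viability read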); details: CellTiter-Glo ATP luminescence
[5] = viability loss in pontine glioma line – cell-based, SU-DIPG-XXV, MIPE5.0, CellTiter-Glo, qHTS, dose response (AID 1347065; cut-off not given, nearly all actives have AC50 up to about 26 µM;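 note: cells exposed to compound for 48 hours before ATP readout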); details: CellTiter-Glo ATP luminescence
[6] = JHH-DIPG-1 glioma cell viability, MIPE5.0 library, CellTiter-Glo luminescence, qHTS (AID 1347067; cut-off not given, nearly all actives have AC50 up to about 26 µM;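 note: cells exposed to compound for 48 hours before readout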); details: JHH-DIPG-1 glioma viability, CellTiter-Glo ATP luminescence
[7] = growth inhibition of DIPG cells – cell-based, MIPE5.0 library, qHTS (AID 1347068; cut-off not given, nearly all actives have IC50 up to about 30 µM;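 note: cells exposed to compound for 48 hours before viability readout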); details: SU-DIPG-XXV viability
[8] = viability loss with induced miR-34 in A549 – imaging, A549 dox-inducible miR-34, nuclei and caspase counts, primary screen (AID 1347080;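 active = compounds whose cell count with miR-34 switched on is under 0.7 times the count with it off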); details: A549 miR-34 inducible, Hoechst nuclei count, 48 h
[9] = MELAS cybrid and Rieske KO viability enhancers – cell-based, MELAS cybrids, Rieske KO mouse fibroblasts, CellTiter-Glo, primary screen (AID 1508586;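 active = mean z-score across replicates of 1.96 or higher in either the MELAS or the Rieske mutant cell line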;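 note: z relative to plate mean and SD of compound and empty wells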); details: low glucose
[10] = drug combination growth inhibition, ovarian cancer – cell-based, oncology-focused library, rucaparib conditional, profiling panel (AID 1508598); details: patient-derived ovarian cancer cells, CellTiter-Glo viability, 144 h, stronger effect = lower value
[11] = compounds altering HSF1 focus formation in cells – imaging, Selleck Cancer Library (AID 1347162; in the data active = plate-normalised HSF1 focus index below about 0.46); details: human cells, HSF1 nuclear foci imaging, at 10 µM; SSMD: measured here: HSF1 foci SSMD mean; cell count: measured here: cell number; plate-normalised HSF1 focus index: stronger effect = lower value
[12] = stronger effect = lower value, cell number ratio, induced over uninduced
[13] = measured here: relative caspase fold change +Dox/-Dox
[14] = measured here: total cells with miR-34 induction, stronger effect = lower value
[15] = measured here: total cells without miR-34 induction
[16] = MELAS cybrid survival, CellTiter-Glo 48 h, stronger effect = higher value
[17] = Rieske KO mouse fibroblast survival, CellTiter-Glo 72 h
[18] = at 0.000305 µM, OCI-C5x cells, with rucaparib 10 µM, 100% = cells with rucaparib alone
[19] = at 0.000305 µM, OCI-C5x cells, without rucaparib
[20] = at 0.000305 µM, OCI-P5x cells, with rucaparib 20 µM, 100% = cells with rucaparib alone
[21] = at 0.000305 µM, OCI-P5x cells, without rucaparib
[22] = at 0.00122 µM, OCI-C5x cells, with rucaparib 10 µM, 100% = cells with rucaparib alone
[23] = at 0.00122 µM, OCI-C5x cells, without rucaparib
[24] = at 0.00122 µM, OCI-P5x cells, with rucaparib 20 µM, 100% = cells with rucaparib alone
[25] = at 0.00122 µM, OCI-P5x cells, without rucaparib
[26] = at 0.00488 µM, OCI-C5x cells, with rucaparib 10 µM, 100% = cells with rucaparib alone
[27] = at 0.00488 µM, OCI-C5x cells, without rucaparib
[28] = at 0.00488 µM, OCI-P5x cells, with rucaparib 20 µM, 100% = cells with rucaparib alone
[29] = at 0.00488 µM, OCI-P5x cells, without rucaparib
[30] = at 0.0195 µM, OCI-C5x cells, with rucaparib 10 µM, 100% = cells with rucaparib alone
[31] = at 0.0195 µM, OCI-C5x cells, without rucaparib
[32] = at 0.0195 µM, OCI-P5x cells, with rucaparib 20 µM, 100% = cells with rucaparib alone
[33] = at 0.0195 µM, OCI-P5x cells, without rucaparib
[34] = at 0.0781 µM, OCI-C5x cells, with rucaparib 10 µM, 100% = cells with rucaparib alone
[35] = at 0.0781 µM, OCI-C5x cells, without rucaparib
[36] = at 0.0781 µM, OCI-P5x cells, with rucaparib 20 µM, 100% = cells with rucaparib alone
[37] = at 0.0781 µM, OCI-P5x cells, without rucaparib
[38] = at 0.313 µM, OCI-C5x cells, with rucaparib 10 µM, 100% = cells with rucaparib alone
[39] = at 0.313 µM, OCI-C5x cells, without rucaparib
[40] = at 0.313 µM, OCI-P5x cells, with rucaparib 20 µM, 100% = cells with rucaparib alone
[41] = at 0.313 µM, OCI-P5x cells, without rucaparib
[42] = at 1.25 µM, OCI-C5x cells, with rucaparib 10 µM, 100% = cells with rucaparib alone
[43] = at 1.25 µM, OCI-C5x cells, without rucaparib
[44] = at 1.25 µM, OCI-P5x cells, with rucaparib 20 µM, 100% = cells with rucaparib alone
[45] = at 1.25 µM, OCI-P5x cells, without rucaparib
[46] = at 5 µM, OCI-C5x cells, with rucaparib 10 µM, 100% = cells with rucaparib alone
[47] = at 5 µM, OCI-C5x cells, without rucaparib
[48] = at 5 µM, OCI-P5x cells, with rucaparib 20 µM, 100% = cells with rucaparib alone
[49] = at 5 µM, OCI-P5x cells, without rucaparib

COc1cc2nccc(Oc3ccc(NC(=O)C4(C(=O)Nc5ccc(F)cc5)CC4)cc3)c2cc1OC
active: AC50 [1] 13.2 µM | AC50 [2] 2.35 µM | AC50 [3] 4.69 µM | AC50 [4] 16.6 µM | AC50 [5] 7.42 µM | AC50 [6] 11.8 µM | IC50 [7] 8.33 µM | viability [10, 20] 85.5% | viability [10, 21] 68.9% | viability [10, 24] 59.2% | viability [10, 25] 22.8% | viability [10, 28] 94.7% | viability [10, 29] 99.9% | viability [10, 32] 94.3% | viability [10, 36] 93.1% | viability [10, 40] 87.8% | viability [10, 41] 94.8% | viability [10, 44] 84.5% | viability [10, 45] 91.5% | viability [10, 48] 74.7% | viability [10, 49] 85.4%
inactive: fold change [8, 12] 1.18 and 1.06 | z-score [9, 16] -0.475 and -0.436 | viability [10, 18] 114% | viability [10, 19] 126% | viability [10, 22] 115% | viability [10, 23] 119% | viability [10, 26] 110% | viability [10, 27] 114% | viability [10, 30] 118% | viability [10, 31] 122% | viability [10, 33] 101% | viability [10, 34] 127% | viability [10, 35] 115% | viability [10, 37] 101% | viability [10, 38] 130% | viability [10, 39] 129% | viability [10, 42] 147% | viability [10, 43] 133% | viability [10, 46] 146% | viability [10, 47] 133%
0.894 and 0.677: fold change [8, 13]
1.25 and 1.04: z-score [9, 17]
1810 and 3700: cell count [8, 14]
1540 and 3490: cell count [8, 15]

CN1CC[C@@H](c2c(O)cc(O)c3c(=O)cc(-c4ccccc4Cl)oc23)[C@@H](O)C1
active: AC50 [1] 0.468 µM | AC50 [2] 0.105 µM | AC50 [3] 0.0743 µM | AC50 [4] 0.332 µM | AC50 [5] 0.468 µM | AC50 [6] 0.59 µM

CCN(CC)CCCCNc1ncc2cc(-c3cc(OC)cc(OC)c3)c(NC(=O)NC(C)(C)C)nc2n1
0.5: z-score [9, 17]
-4.74: SSMD [11]
4880 and 4370: cell count [8, 14]
5500 and 5930: cell count [8, 15]
active: AC50 [1] 0.468 µM | AC50 [2] 26.4 µM | AC50 [3] 16.6 µM | AC50 [4] 0.372 µM | AC50 [5] 0.372 µM | AC50 [6] 16.6 µM | IC50 [7] 3.32 µM | viability [10, 20] 96.8% | viability [10, 21] 89.9% | viability [10, 25] 98.6% | viability [10, 47] 85.3% | viability [10, 48] 74.6% | viability [10, 49] 68.4%
1.64 and 1.42: fold change [8, 13]
inactive: fold change [8, 12] 0.886 and 0.737 | plate-normalised HSF1 focus index [11] 0.703 | z-score [9, 16] -0.712 | viability [10, 18] 117% | viability [10, 19] 103% | viability [10, 22] 105% | viability [10, 23] 104% | viability [10, 24] 105% | viability [10, 26] 118% | viability [10, 27] 110% | viability [10, 28] 104% | viability [10, 29] 101% | viability [10, 30] 118% | viability [10, 31] 108% | viability [10, 32] 109% | viability [10, 33] 108% | viability [10, 34] 120% | viability [10, 35] 113% | viability [10, 36] 113% | viability [10, 37] 104% | viability [10, 38] 120% | viability [10, 39] 115% | viability [10, 40] 105% | viability [10, 41] 101% | viability [10, 42] 140% | viability [10, 43] 126% | viability [10, 44] 100% | viability [10, 45] 105% | viability [10, 46] 140%
7260: cell count [11]

From PubChem BioAssay
